Sampled rows, rich in hits. Any-hit rate of the full collection: about 2.7%.
aDG glyco up = activators of alpha-DG glycosylation, primary screen, uHTS, Pro5-aDG cells, AlphaScreen | hit rate 0.22% among 360,000 | activation, % at 10 µM | alpha-DG glycosylation AlphaScreen (IIH6); 0% Pro5, 100% B10-LARGE cell signal | AID 624168, 2012;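 active means activation of at least 8% versus controls, or a plate z-score of at least 8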;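 further: Pro5 are CHO cells carrying HIG-tagged alpha-DG that lacks glycosylation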
NadD block = inhibitors of S. aureus NadD, primary screen, biochemical, colorimetric, uHTS; Nicotinate-nucleotide adenylyltransferase NadD (Staphylococcus aureus N315); hit rate 0.78% among 360,000; purified NadD enzyme, colorimetric absorbance read-out; inhibition, % at 20 µM; in the data active means inhibition above about 26%
MPTP inh = mitochondrial permeability transition pore inhibitors, primary screen, biochemical, isolated mouse mitochondria, absorbance; inhibition, % at 10 µM; hit rate 1.4% among 360,000; Ca2+ swelling absorbance, 30 min;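 active means inhibition of 50% or more, scaled per plate between neutral and stimulator controls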;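 further: 0% = DMSO wells given calcium and 100% = 1 mM EGTA wells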
H9c2 TAG inh = inhibitors of triacylglycerol accumulation, primary screen, cell-based, uHTS, fluorescence, H9c2; H9c2 cells, Nile Red lipid (TAG) fluorescence; cells loaded with 200 µM oleic acid; hit rate 0.66% among 230,000; AID 651582, 2012; inhibition, % at 12.5 µM;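 active means pattern-corrected inhibition of lipid staining of at least 50% with the nuclear-stain viability signal not falling by more than 50%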;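 further: 0% = DMSO wells and 100% = triacsin C control wells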
aDG glyco conf = alpha-DG glycosylation enhancers, retest, confirmation, single concentration, Pro5-aDG cells; shares compounds with aDG glyco up; IIH6 AlphaLISA; scaled to LARGE-overexpressing B10 cells as 100%; activation, % at 10 µM (by protocol); hit rate 17% among 600; AID 651671, 2012;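 active means activation of at least 7% in one or more replicates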;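 further: cells exposed to compound for two days before detection; 0% = DMSO-treated Pro5 cells and 100% = DMSO-treated B10-LARGE cells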
H9c2 TAG conf = triacylglycerol accumulation inhibitors, retest, confirmation, cell-based, single concentration, Nile Red fluorescence, H9c2; shares compounds with H9c2 TAG inh; inhibition, % at 12.5 µM; hit rate 71% among 990; H9c2 lipid accumulation; cells loaded with 200 µM oleic acid;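 active means mean inhibition across replicates of 40% or more; inactive means mean inhibition below 40%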;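 further: plate controls were DMSO only wells for no effect and Triacsin C treated wells for full effect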
Numbers without * were called inactive; / = no result shown; ! = a repeat was not active.

SMILES	aDG glyco up	NadD block	MPTP inh	H9c2 TAG inh	H9c2 TAG conf	others
CCOc1ccc(CCN2C(=S)N([C@@H](Cc3ccc(O)cc3)CN3CCC[C@@H]3CN3C(=S)NC[C@@H]3Cc3ccccc3)C[C@@H]2Cc2ccccc2)cc1	1	27	0	/	/
CCOC(=O)c1sc2nc(CSc3ccccc3)nc(NCCN(C)C)c2c1C	8.4*	-10	8	52*	62*	aDG glyco conf=2
C/C(=N/Nc1nc(C)cc(C)n1)c1ccc(Br)cc1	2.2*	4	-2	38	/	aDG glyco conf=2
O=C(CSc1nc(Nc2ccccc2)nc(N2CCOCC2)n1)Nc1cccc([N+](=O)[O-])c1	0	6	7	44	/
Cc1csc(NC(=O)C2CCCN(S(=O)(=O)c3ccc4c(c3)oc(=O)n4C)C2)n1 (configuration not stated)	9.1*	2	2	-22	/	aDG glyco conf=0
COc1cccc(/C=C/C(=C2\C(=O)N(c3ccccc3)N=C2C)c2ccc(Br)cc2)c1OC	-1	4	-1	79*	97*
O=C(COC(=O)c1n[nH]c2ccccc12)NCCc1ccccc1	0	-3	0	27	/
COc1cccc(NC(=O)CN2CCN(c3ccc(F)cc3)CC2)c1	0	-2	-1	-10	/
Cc1ccc(S(=O)(=O)N2C[C@@H]3[C@H]4CC[C@H](C4)[C@@H]3[C@@H](C)[C@H]2c2ccn(Cc3ccccc3)c2)cc1	0	0	-2	-17	/
O=C(NCc1ccccc1CN1CCCC1)C1CCN(C(=O)c2ccc(F)cc2)CC1	0	-2	-1	-12	/
COc1ccc(NC(=O)C2Cc3c(-c4cccc(C(C)=O)c4)ccnc3O2)cc1 (configuration not stated)	0	1	2	54*	38
c1ccc2c(Nc3nc(-c4ccncc4)nc4ccccc34)cccc2c1	0	-3	14	43	/
O=C(NC(c1ccc(F)cc1)c1ccc2ccccc2n1)C1CCN(Cc2ccc3ccccc3n2)CC1 (configuration not stated)	0	4	0	-8	/
CC(=O)c1cccc(NS(=O)(=O)c2ccc(N/C=C\C(=O)c3ccc(F)cc3)cc2)c1	1	7	32	5	/
CC(C)OCCCN(C)C1CCN(S(=O)(=O)c2ccc(-c3cc(C(F)(F)F)no3)s2)CC1	3.8*	-3	30	/	/	aDG glyco conf=1
C[C@@H]1CN([C@H](C)CO)C(=O)c2c(c3ccccc3n2C)-c2ccccc2CO[C@H]1CN(C)Cc1ccc(-c2ccccc2)cc1	0	9	-2	84*	53*
O=C(Cc1ccc(NC(=O)C2CCN(C(=O)C3CC3)CC2)cc1)Nc1ccc(C(=O)N2CCOCC2)cc1	0	0	0	-3	/
COc1ccccc1[C@@H]1C(c2cccc(C)c2)=NN(c2ccc(Br)cc2)[C@H]1C(=O)N1CCOC1=O	4.9*	13	-1	11	/	aDG glyco conf=0
Cc1nnc(SCc2ccccn2)n(N)c1=O	3.5*	0	-4	9	/	aDG glyco conf=0
COc1ccc(-n2cc(C(=O)c3cc(Cl)ccc3O)cc(C#N)c2=O)cc1	0	0	0	-1	/
COc1ccccc1/C=N/NC(=O)C(NC(=O)c1ccccc1)=C(C)C	32*	-2	-1	-4	/	aDG glyco conf=0
COc1ccc(CN(C)C[C@@H]2OCCCC[C@H](C)Oc3ccc(NC(=O)Nc4ccc(F)cc4)cc3C(=O)N([C@H](C)CO)C[C@H]2C)cc1	0	10	3	63*	47*
CCCCn1c(N)c(N(CC(C)C)C(=O)c2cc(Cl)nc3ccccc23)c(=O)[nH]c1=O	0	0	-1	-3	/
COc1ccc(-c2ccc3c(c2)S(=O)(=O)c2cccc(C(=O)NC4CCCCC4)c2C3=O)cc1OC	71*	3	-3	/	/	aDG glyco conf=0
CC(C)C[C@H]1COCCS(=O)(=O)N1Cc1ccccc1F	6.1*	-2	0	-13	/	aDG glyco conf=0
SMILES	aDG glyco up	NadD block	MPTP inh	H9c2 TAG inh	H9c2 TAG conf	others
COc1ccc2[nH]c3c(N4CCN(Cc5ccc6c(c5)OCO6)CC4)ncnc3c2c1	8.3*	4	14	-12	/	aDG glyco conf=3
COc1cc2ccccc2cc1C(=O)Nc1nccs1	4.0*	-6	0	9	/	aDG glyco conf=-1
Cc1c(C)n(CCN(C)C)c2ccc(C(=O)OCCN(C)C)cc12	1	-3	0	16	/
O=C(Cc1ccc(NC(=O)C2CCN(C(=O)C3CC3)CC2)cc1)Nc1cccc(C(=O)N2CCCC2)c1	0	1	0	5	/
COCCCNc1nc2c(c(=O)[nH]c(=O)n2C)n1CC(O)COc1ccccc1 (configuration not stated)	11*	3	0	-7	/	aDG glyco conf=-1
COC(=O)C(C)(C)ONC(=O)Nc1ccc(Br)cc1	0	-2	12	/	/
O=C1CNC(=O)c2cc(Cl)ccc2N1	0	-2	1	-1	/
COc1ccc(NC(=O)C2(C)Cc3c(-c4ccc5c(c4)OCO5)ccnc3O2)cn1 (configuration not stated)	0	2	1	52*	53*
CCCCCCc1nc2ccccc2c(=O)n1NC(=O)c1c(O)c2c(n(CC(C)C)c1=O)CCCC2	6.3*	11	-1	-14	/	aDG glyco conf=2
Cc1cc2ncc(S(=O)(=O)c3ccccc3)c(N)n2n1	6.3*	0	0	-12	/	aDG glyco conf=1
O=C(NC[C@H]1CCCO1)c1cccc2c1C(=O)c1ccc(-c3ccc(F)cc3OCc3ccccc3)cc1S2(=O)=O	0	17	1	21	/
CCOC(=O)c1ccc(Nc2ccc(C(C)=O)cc2)cc1	0	-7	1	/	/
O=[N+]([O-])c1ccc(/C=N/Nc2ncccc2[N+](=O)[O-])s1	1	0	2	64*	33
CC(C)(C)NC(=O)C(c1ccc(-c2ccccc2)cc1)N(C[C@H]1CC[C@@H]([C@@H]2CC[C@H](CO)O2)O1)C(=O)c1ccc2ccccc2c1 (some centres not stated)	0	6	-2	65*	82*
CC(C)C[C@@H]1COc2cc(N3CC[C@H](O)C3)ccc2S(=O)(=O)N1	0	-6	0	/	/
CCOC(=O)N1CCN(C(=O)c2ccc(Cl)c(NC(=O)c3cccs3)c2)CC1	0	-5	-1	20	/
O=C(Nc1nnc([C@@H]2C[C@H](O)[C@@H](CO)O2)s1)c1cccc(Cl)c1	0	-4	-2	16	/
CC(=O)NC(C)(c1ccccc1)c1nc(-c2cccc(F)c2)cs1 (configuration not stated)	0	-4	0	-18	/
CN(Cc1cccc(F)c1)C(=O)c1ccc(S(=O)(=O)N2CCCCCC2)cc1	1	-3	0	-10	/
CCCC1O[C@@H]2C[C@H]3[C@@H]4CCC5=CC(=O)C=C[C@]5(C)[C@H]4[C@@H](O)C[C@]3(C)[C@]2(C(=O)CO)O1 (some centres not stated)	0	-6	-1	66*	79*
CC(Cc1cccs1)NC(=O)Nc1ccc(F)cc1 (configuration not stated)	0	-6	5	1	/
